Results on 35 molecules are retold here after PubChem BioAssay AID1053125 (Broad Institute, 2014).

Measured potencies and affinities stand elsewhere. A number with no mark means an inactive call.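 Rule for the calls: active = viability loss whose fitted half-maximal concentration is at most twice the top valid tested dose; inconclusive = flat curve with 30 to 70% loss, or poor fit; inactive = the rest.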

This assay is described as follows: viability loss in HepG2 liver cells – cell-based, ATP luminescence, cherry-pick, set 6, cytotoxicity control, dose response (AID 1053125). The settings on record: ATP luminescence (CellTiter-Glo), 72 h; series mostly up to 26 µM; activity change, negative = cytotoxicity: at the top concentration.
Consider `O=C(O)C1=CC[C@@H](c2ccc(Cl)cc2)N(S(=O)(=O)c2ccc(Cl)cc2)[C@H]1c1ccc(F)cc1`, for which the “activity change, negative = cytotoxicity” value was 9.31%.

As for `CCN(CC)c1ccc2cc(S(=O)(=O)c3ccc(Cl)cc3)c(=O)oc2c1`, the “activity change, negative = cytotoxicity” value is -11.5%.

In the case of `Cc1oc(/N=C/c2ccc(F)cc2)c(C#N)c1C`, the “activity change, negative = cytotoxicity” value was -4.78%.

As to `CCOC(=O)c1cc2c(=O)n3ccccc3nc2n(CCCOC)c1=NC(=O)c1ccncc1`, the “activity change, negative = cytotoxicity” value was -12.2%.

As to `Cc1c2c(n3c(nc4ccccc43)c1C#N)N(CCN1CCOCC1)CC2`, the “activity change, negative = cytotoxicity” value is -7.79%.

Regarding `Cn1nc(-c2ccc(Cl)cc2)c2cc(C(=O)N3CCN(c4ccccc4)CC3)sc21`, the “activity change, negative = cytotoxicity” value was -12.4%.

Regarding `CCc1cccc(C)c1NC(=S)NCc1ccc2c(c1)cc(C)n2C`, the “activity change, negative = cytotoxicity” value is 9.93%.

For `Cc1nc2ccccc2c2oc(C(=O)NCCCN3CCC(C)CC3)cc12`, the “activity change, negative = cytotoxicity” value is -12.2%.

In the case of `COc1cc(C(=O)OCC(C)=O)cc(NC(=O)c2ccco2)c1OC`, the “activity change, negative = cytotoxicity” value is 2.34%.

`N=c1oc2cc(O)ccc2cc1C(=O)Nc1ccc(Br)cc1`: the “activity change, negative = cytotoxicity” value is -15.2%.

Turning to `COc1ccc(C2c3ccc(O)cc3Oc3ncn4nc(-c5ccccn5)nc4c32)cc1` (stereo not given), the “activity change, negative = cytotoxicity” value is -1.07%.

As for `Cc1ccc(S(=O)(=O)Nc2ccc(Nc3ccccc3)cc2)cc1`, the “activity change, negative = cytotoxicity” value was -9.07%.

Regarding `CCOCCCNc1c(CC)c(C)c(C#N)c2nc3ccccc3n12`, the “activity change, negative = cytotoxicity” value is -11.8%.

With `CCOC(=O)c1cc2c(=O)n3ccccc3nc2n(Cc2ccc(Cl)cc2)c1=N`, the “activity change, negative = cytotoxicity” value was -10.4%.

In the case of `O=C1c2ccccc2S(=O)(=O)c2cc(N3CCC(C(=O)N4CCCCC4)CC3)ccc21`, the “activity change, negative = cytotoxicity” value is -6.38%.

On to `CN(C)C(=O)CSc1nc2ccc(C(=O)c3ccccc3)cc2[nH]1`, for which the “activity change, negative = cytotoxicity” value is -13.4%.

As for `CN1CCc2c(sc(NC(=O)Cc3ccccc3)c2C#N)C1`, the “activity change, negative = cytotoxicity” value is -7.87%.

Consider `COCCn1c(=N)c(S(=O)(=O)c2ccc(F)cc2)cc2c(=O)n3ccccc3nc21`, for which the “activity change, negative = cytotoxicity” value is -0.298%.

As to `O=c1c2ccccc2n(CC(O)CN2CCCCC2)c2ccccc12` (stereo not given), the “activity change, negative = cytotoxicity” value was 0.985%.

On to `O=c1oc2c(CN3CCN(CCO)CC3)c(O)ccc2cc1-c1ccccn1`, for which the “activity change, negative = cytotoxicity” value was -7.38%.

On to `O=C1CCc2cc(S(=O)(=O)NC(Cc3ccccc3)C(=O)NCCC3=CCCCC3)ccc2N1` (stereo not given), for which the “activity change, negative = cytotoxicity” value was 5.87%.

`CCOc1ccc(C2C(C#N)=C(N)Oc3cc(O)ccc32)cc1OCC` (stereo not given): the “activity change, negative = cytotoxicity” value is 10%.

Turning to `CC(C)CCN1C(=O)c2cccc3c(N)ccc(c23)C1=O`, the “activity change, negative = cytotoxicity” value was 27.9%.

For the molecule `CCC(C)n1c(=N)c(C#N)cc2c(=O)n3cc(C)ccc3nc21` (stereo not given), the “activity change, negative = cytotoxicity” value was 5.59%.

For `CCCOc1ccccc1/C=C1\SC(N)=NC1=O`, the “activity change, negative = cytotoxicity” value was -8.75%.

Turning to `Cc1ccc(O)c(NC(=S)NC(=O)COc2ccc(Br)cc2)c1`, the “activity change, negative = cytotoxicity” value was 13.5%.

On to `CCNC(=O)c1cc2c(=O)n3cccc(C)c3nc2n(Cc2ccc(C)cc2)c1=N`, for which the “activity change, negative = cytotoxicity” value was -17.9%.

As to `CCn1c(=NC(=O)CSC(C)=O)sc2cc(OC)ccc21`, the “activity change, negative = cytotoxicity” value was -8%.

As for `CC(=O)c1cccc(-c2ccnc3c2CC(C(=O)NCc2ccc(F)c(F)c2)O3)c1` (stereo not given), the “activity change, negative = cytotoxicity” value was 2.47%.

As to `Cc1cc(=O)oc2cc(OC(=O)c3cncc(Br)c3)ccc12`, the “activity change, negative = cytotoxicity” value was 4.96%.

For `COC(=O)C1=CN(C)C=C(C(=O)OC)C1c1ccccc1Cl`, the “activity change, negative = cytotoxicity” value is -5.6%.

As for `COc1ccc(C2CC(c3ccccc3)=NN2c2ccc(C(N)=O)cc2)cc1` (stereo not given), the “activity change, negative = cytotoxicity” value was 2.22%.

Regarding `COc1cc(C(c2c(C(=O)O)[nH]c3ccccc23)c2c(C(=O)O)[nH]c3ccccc23)ccc1OCc1ccccc1`, the “activity change, negative = cytotoxicity” value was -14.1%.

Turning to `S=c1[nH]c2ccc(Cc3ccc4[nH]c(=S)[nH]c4c3)cc2[nH]1`, the “activity change, negative = cytotoxicity” value was -19.2%.

With `O=C(c1cccc(Cl)c1)N1CCC(=O)N(C(COCc2ccccc2)Cc2ccccc2)CC1` (stereo not given), the “activity change, negative = cytotoxicity” value is -2.11%.
